Compound activity (PubChem)
The list is not random: actives were taken first. Their share in the collection is about 1.5%.
ARNT-TACC3 inh: disruptors of ARNT/TACC3 protein interaction, primary screen, biochemical, AlphaScreen, single concentration; Transforming acidic coiled-coil-containing protein 3 (Homo sapiens), Q9Y6A5; AlphaScreen His-ARNT PAS-B/GST-TACC3 binding, luminescence; TACC3 fragment carries E629A point mutation; inhibition, % at 9.99 µM; 0.66% of 390,000 active;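 active = mean inhibition of replicates at least 50% and at least half of replicates each reaching 50%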;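 also: 0% = complete ARNT plus TACC3 wells and 100% = ARNT alone without TACC3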
AI-2 QS mod: Vibrio harveyi AI-2 quorum sensing modulators, primary screen, JMH597 strain, luminescence/OD600 ratio; AID 2094, 2009; 0.4% of 300,000 active; activity change, % at 7.5 µM; Vibrio harveyi JMH597 AI-2 luminescence/OD600 ratio, 9 h; stronger effect = lower value; strain lacks LuxN and CqsS sensors; 0 = neutral-control median; in the data active = activity change below about -75%, passing the limit was not always enough;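 also: luminescence divided by OD600 gain over 9 h not by final OD600 alone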
HGIII-sPLA2 inh: human group III sPLA2 inhibitors, primary screen, biochemical, QFRET, BODIPY PC-A2 liposome substrate; Group 3 secretory phospholipase A2 (Homo sapiens), Q9NZ20; QFRET BODIPY PC-A2 liposome hydrolysis, fluorescence; inhibition, % at 12.2 µM; 0.56% of 370,000 active;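 active = inhibition above mean plus 3 SD of compounds lying within the high and low control bounds, cut at about 19% in these data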;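 also: 0% = median of test compound wells and 100% = no enzyme DMSO wells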
Rin1 Abl inh: inhibitors of Rin1-Abl protein binding, primary screen, biochemical, TR-FRET | 0.4% of 360,000 active | AID 588664, 2011 | inhibition, % at 7.35 µM | Tyrosine-protein kinase ABL1 (Homo sapiens) + Ras and Rab interactor 1 (Homo sapiens), …; in the data active = inhibition above about 5%, passing the limit was not always enough
Target sequence (P00519 whole entry, looked up): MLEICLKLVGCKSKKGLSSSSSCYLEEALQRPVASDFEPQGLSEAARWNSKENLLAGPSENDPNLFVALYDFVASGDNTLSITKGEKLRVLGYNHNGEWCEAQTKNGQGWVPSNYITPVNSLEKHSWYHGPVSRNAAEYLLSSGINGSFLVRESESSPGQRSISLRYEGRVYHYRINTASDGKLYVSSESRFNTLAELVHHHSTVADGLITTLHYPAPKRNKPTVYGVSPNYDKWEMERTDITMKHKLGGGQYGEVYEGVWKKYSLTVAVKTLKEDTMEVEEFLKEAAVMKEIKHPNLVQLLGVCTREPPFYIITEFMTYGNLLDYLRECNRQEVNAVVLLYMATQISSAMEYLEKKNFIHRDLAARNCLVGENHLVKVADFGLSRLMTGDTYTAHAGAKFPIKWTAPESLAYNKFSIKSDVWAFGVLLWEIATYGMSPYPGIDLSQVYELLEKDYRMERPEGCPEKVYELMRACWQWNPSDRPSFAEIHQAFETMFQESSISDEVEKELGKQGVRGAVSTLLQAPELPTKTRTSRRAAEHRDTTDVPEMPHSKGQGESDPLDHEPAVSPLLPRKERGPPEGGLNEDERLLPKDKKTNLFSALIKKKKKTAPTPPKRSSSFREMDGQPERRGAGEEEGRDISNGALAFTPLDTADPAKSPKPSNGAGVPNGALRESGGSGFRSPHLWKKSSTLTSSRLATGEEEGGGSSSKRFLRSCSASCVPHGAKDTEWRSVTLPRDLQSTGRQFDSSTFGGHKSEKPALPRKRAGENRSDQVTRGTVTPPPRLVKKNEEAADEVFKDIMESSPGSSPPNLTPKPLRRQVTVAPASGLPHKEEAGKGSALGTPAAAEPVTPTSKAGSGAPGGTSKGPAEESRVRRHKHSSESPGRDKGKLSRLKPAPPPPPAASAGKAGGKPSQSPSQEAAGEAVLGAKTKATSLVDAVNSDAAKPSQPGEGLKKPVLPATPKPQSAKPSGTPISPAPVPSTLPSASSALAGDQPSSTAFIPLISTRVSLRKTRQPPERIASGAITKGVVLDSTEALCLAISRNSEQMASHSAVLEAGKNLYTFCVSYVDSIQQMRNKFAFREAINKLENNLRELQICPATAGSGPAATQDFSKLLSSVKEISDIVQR
Target sequence (Q13671 whole entry, looked up): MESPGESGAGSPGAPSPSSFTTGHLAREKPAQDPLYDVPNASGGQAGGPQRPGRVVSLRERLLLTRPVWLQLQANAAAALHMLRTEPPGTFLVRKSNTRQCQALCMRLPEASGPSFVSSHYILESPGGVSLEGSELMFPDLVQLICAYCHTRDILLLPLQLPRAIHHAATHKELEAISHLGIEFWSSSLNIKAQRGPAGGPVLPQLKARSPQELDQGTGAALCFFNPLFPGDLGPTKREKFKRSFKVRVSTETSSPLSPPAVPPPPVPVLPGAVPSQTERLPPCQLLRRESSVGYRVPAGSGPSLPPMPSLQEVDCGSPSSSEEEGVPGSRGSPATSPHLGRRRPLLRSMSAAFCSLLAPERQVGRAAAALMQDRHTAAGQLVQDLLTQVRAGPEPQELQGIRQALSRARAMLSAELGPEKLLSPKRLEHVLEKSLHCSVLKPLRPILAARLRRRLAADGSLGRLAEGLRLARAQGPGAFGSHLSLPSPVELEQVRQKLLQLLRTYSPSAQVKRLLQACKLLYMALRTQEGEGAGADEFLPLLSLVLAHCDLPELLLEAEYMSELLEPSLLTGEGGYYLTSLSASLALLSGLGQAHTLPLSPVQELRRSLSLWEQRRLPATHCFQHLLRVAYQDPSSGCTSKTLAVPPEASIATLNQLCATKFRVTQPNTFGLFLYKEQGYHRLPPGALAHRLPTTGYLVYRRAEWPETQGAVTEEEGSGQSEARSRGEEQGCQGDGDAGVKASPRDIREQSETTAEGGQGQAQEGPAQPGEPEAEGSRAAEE
sPLA2 confirm: human group III sPLA2 inhibitors, confirmation, biochemical, QFRET, triplicate; shares compounds with HGIII-sPLA2 inh; 34% of 2,000 active; recombinant hGIII-sPLA2, BODIPY PC-A2 QFRET fluorescence; inhibition, % at 12.2 µM; AID 743280, 2014;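 active = mean inhibition across triplicates above the hit cutoff set in the earlier primary screen, cut at about 19% in these data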;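 also: 0% = enzyme with DMSO and 100% = DMSO wells lacking enzyme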
BODIPY interf: 535nm fluorescence optical interference, confirmation, artefact control for HGIII-sPLA2 inhibitor project, biochemical, QFRET | shares compounds with HGIII-sPLA2 inh | BODIPY FL product fluorescence interference | inhibition, % at 12.2 µM | 8.5% of 2,000 active | AID 743282, 2014;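 active = average inhibition above the solvent-only control mean plus 3 SD, cut at about 6% in these data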;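 also: 0% = DMSO with substrate plus product and 100% = DMSO with substrate alone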
BODIPY interf DR: 535nm fluorescence optical interference, dose response, artefact control for HGIII-sPLA2 inhibitor project, biochemical, QFRET; shares compounds with HGIII-sPLA2 inh; BODIPY FL product fluorescence interference, cell-free; IC50, µM; 240 tested, under 10 active;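 active = IC50 at or below 10 µM; inactive = IC50 above 10 µM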
Numbers without * were called inactive; . = no result shown.

SMILES	ARNT-TACC3 inh	AI-2 QS mod	HGIII-sPLA2 inh	Rin1 Abl inh	sPLA2 confirm	BODIPY interf	others
Cc1cnc(NC(=O)CSc2nnc(C)n2N)s1	-34.7	36.8	21.8*	-0.8	-1.3	-5.2
Cc1cccc(C(=O)Nc2cccc(NC(=O)c3ccccc3)c2)c1	-4.9	24.9	-14.4	-1.9	.	.
CC1(OC(=O)CCc2ccccc2)C(=O)C=C2C=C(c3ccc(C#N)cc3)N(Cc3ccccc3)C=C2C1=O (stereo not drawn)	-26.6	13.1	-6.0	3.1	.	.
O=C(Nc1ccc(Cl)c(Cl)c1)c1ccccc1	6.2	.	-2.2	3.9	.	.
COc1ccccc1NC(=S)NNC(=O)c1ccccc1Br	0.5	16.9	22.1*	-1.9	19.0	-0.3
CCC(=O)N1C[C@@H](C)[C@@H](OC)CN(C)C(=O)c2cc(NS(C)(=O)=O)ccc2OC[C@@H]1C	-6.9	.	.	.	.	.
Cc1ccc(S(=O)(=O)Nc2cccc3c2O[C@H](CN(C)S(=O)(=O)c2cccs2)[C@@H](C)CN([C@H](C)CO)C3=O)cc1	9.9	.	.	.	.	.
CCOc1cccc(/C=N/NC(=S)Nc2ccccc2[N+](=O)[O-])c1O	-3.7	50.5	24.1*	2.6	51.6*	13.8*
Cc1cccc(NC(=O)CSc2ccc(-c3cccnc3)nn2)c1	4.3	14.5	-1.8	-0.5	.	.
Clc1ncnc2scc(-c3ccc(Br)cc3)c12	1.7	15.9	19.4*	-0.8	2.4	-4.6
CN1c2ccc(-c3ccc(F)cc3)cc2[C@@H]2[C@@H](CCN2S(=O)(=O)c2ccc(F)cc2)[C@H]1CO	13.1	.	.	.	.	.
CC(C)NC(=S)N/N=C/c1ccccc1[N+](=O)[O-]	-15.7	4.6	-2.5	-3.1	.	.
CCc1ccccc1NC(=S)NC1CC2CCC(C1)N2Cc1ccco1 (stereo not drawn)	1.7	1.0	21.0*	0.2	13.6	-7.8
Nc1c(C(=O)Nc2ccccc2F)sc2nc(-c3ccco3)ccc12	0.6	13.4	19.4*	-0.4	10.3	-5.4
Cc1ccc(C(=O)Nc2nc(C(N)Cc3ccc(C(F)(F)F)cc3)cs2)cc1 (stereo not drawn)	.	.	22.8*	3.0	4.7	-2.8
COC(=O)c1cc(NC(=S)NCc2ccc(Cl)cc2)cc(C(=O)OC)c1	0.0	-39.6	-30.4	-0.2	.	.
Cc1ccc(S(=O)(=O)NCC[C@@H]2CC[C@H](NC(=O)c3ccccn3)[C@@H](CO)O2)cc1	-5.6	.	.	.	.	.
O=C(C[C@H]1CC[C@H]2[C@@H](COC[C@H](O)CN2Cc2ccc(Cl)cc2)O1)NCc1cccc(F)c1	5.0	.	.	.	.	.
C[C@H]1CN([C@@H](C)CO)S(=O)(=O)c2ccc(-c3cccc(C#N)c3)cc2O[C@H]1CN(C)C(=O)c1cccnc1	-1.7	.	.	.	.	.
O=C(NNC(=S)NC(=O)c1ccccc1[N+](=O)[O-])c1ccccc1O	.	4.9	32.2*	-1.6	14.0	-1.7
CCOC(=O)N1CCN(S(=O)(=O)c2ccc(C(=O)NNc3nc4c(C)cc(C)cc4s3)cc2)CC1	.	30.4	59.7*	0.7	45.3*	-2.5	BODIPY interf DR=>122
O=[N+]([O-])c1ccccc1C=NNC(=S)NN=Cc1ccccc1[N+](=O)[O-]	8.1	.	23.7*	-3.5	48.6*	7.3*
COc1cccc(NC(=O)N2C[C@H](O)COC[C@@H]3O[C@@H](CC(=O)NCc4ccccc4F)CC[C@H]32)c1	4.6	.	.	.	.	.
C[C@@H]1CCCCO[C@H](CN(C)Cc2ccc3c(c2)OCO3)[C@@H](C)CN([C@@H](C)CO)C(=O)c2cc(NC(=O)Nc3ccc(C(F)(F)F)cc3)ccc2O1	28.5	.	.	.	.	.
O=C(N/C(=C\c1ccccc1)C(=O)N1CCN(CCO)CC1)c1ccccc1	-0.7	4.0	21.1*	-1.5	4.6	-3.4
SMILES	ARNT-TACC3 inh	AI-2 QS mod	HGIII-sPLA2 inh	Rin1 Abl inh	sPLA2 confirm	BODIPY interf	others
N#CCc1ccnc2ccccc12	3.4	.	-13.5	-1.7	.	.
CCCCOc1ccccc1C(=O)NNC(=S)NC(=O)c1ccccc1[N+](=O)[O-]	12.9	24.2	42.7*	1.2	47.9*	-6.9	BODIPY interf DR=>122
Cc1ccc(NC(=O)OCc2cc(-c3ccccc3)on2)cc1	22.6	-24.4	-7.4	1.3	.	.
Cc1cccc(NC(=O)c2ccc(NC(=O)c3ccccc3Br)cc2)c1	.	20.2	-1.0	-3.7	.	.
O=C(COC(=O)c1ccccc1[N+](=O)[O-])NC(=O)c1ccccc1	0.7	4.2	21.2*	-3.6	-0.1	-6.2
O=C(N/C(=C/c1ccccc1)C(=O)N1CCCCC1)c1ccccc1	-5.3	2.0	1.1	0.6	.	.
Cc1cc(C)c(C)c(OCCn2ccnc2)c1	4.6	25.7	-6.7	-1.7	.	.
Oc1c(N=Nc2ccccn2)ccc2ccccc12	63.8*	32.0	21.9*	1.7	53.9*	12.8*
CCn1cc(C(=O)Nc2sc(C)c(C)c2C(=O)OC)cn1	-4.1	7.9	20.3*	-1.7	-3.0	-12.0
O=c1c2ccccc2cnn1Cc1n[nH]c(=S)n1C1CC2CCC1C2 (stereo not drawn)	1.6	7.1	26.1*	2.3	21.3*	0.1
C(=C\N1CCCCCC1)/c1nnnn1-c1ccc(-c2ccccc2)cc1	-3.9	10.1	20.1*	0.5	5.0	-4.0
O=C(NCC[C@@H]1CC[C@H](NC(=O)C2CCC2)[C@H](CO)O1)c1cc(Cl)cc(Cl)c1	-45.2	.	.	.	.	.
CCOC(=O)c1ccc(NC(=O)C(=O)NCc2ccccn2)cc1	.	13.5	9.3	1.6	.	.
O=C(Nc1nc(-c2ccccn2)cs1)c1ccc(Br)s1	.	-95.1*	38.1*	1.2	26.9*	-0.1
Cc1cc(C)n2c(=O)c3ccc(Cl)cc3nc2c1C#N	-8.3	-0.7	11.9	2.4	.	.
O=C(NC(=S)N(CC1CCC1)CC1CCCO1)c1cccc([N+](=O)[O-])c1 (stereo not drawn)	20.4	3.4	20.2*	-4.7	20.3*	-3.4
O=C(CCN1CCCCC1)NCC[C@H]1CC[C@H](NC(=O)C2CC2)[C@@H](CO)O1	15.9	.	.	.	.	.
C[C@@H]1CN([C@H](C)CO)C(=O)CCCn2cc(nn2)CO[C@H]1CN(C)Cc1cccc(C(F)(F)F)c1	-3.6	.	.	.	.	.
O=C(N[C@@H]1CC[C@H](CCNC(=O)c2ccccc2F)O[C@@H]1CO)c1ccc2c(c1)OCO2	-0.9	.	.	.	.	.
Cc1cccc(NC(=S)N2CCN(c3ccc(F)cc3)CC2)c1	.	17.6	25.9*	2.4	10.6	-4.6
